One molecule from PubChem BioAssay AID489017 (The Scripps Research Institute Molecular Screening Center, 2010) can be followed below.

In this assay the test system is Rolipram. The assay can be described thus: off-target binding and CYP450 inhibition panel, profiling panel, selectivity assay for S1P4 antagonist project, biochemical, Ricerca HitProfilingScreen (AID 489017). To be noted: Ricerca receptor/enzyme binding panel plus CYP450, at 10 µM, hits give high values.

A number with no mark means an inactive call. The rule behind the calls is not given here.

Regarding `CCc1cccc(CC)c1NC(=O)c1ccc(-c2cc(Cl)ccc2Cl)o1`, the inhibition is -2%.
